Consider 31 compounds from PubChem BioAssay (NCATS).

Experiment [1] can be described thus: qHTS assay for small molecule activators of the human pregnane X receptor (PXR) signaling pathway (AID 720659). Note: 0% is about no effect.
The target in experiment [2] is Nuclear receptor subfamily 1 group I member 2 (Rattus norvegicus) (UniProt Q9R1A7). The experiment can be described thus: qHTS assay for small molecule activators of the rat pregnane X receptor (rPXR) signaling pathway (AID 651751). Note: 0% is about no effect. The settings on record: rPXR reporter cells, luciferase (One-Glo), 24 h.
Experiment [3] can be described thus: qHTS assay to identify inhibitors of the type 1 interferon - major histocompatibility complex class I in skeletal muscle: Counter screen cell viability and HiBit confirmation (AID 1347412; active = well fitted inhibition curve with a large enough effect; note: potency is the fitted concentration of half-maximal effect; for activity change, negative = inhibition: % is set by controls: 0 for no effect and ±100 for the full control effect; for all read-outs here: nearly all actives have a fitted effect of over 60% in size). The settings on record: iHSKM muscle cells + IFN-b, HiBiT or CellTiter-Glo, 24 h; for activity change, negative = inhibition: at 45.9 µM (top of the series). The method, boiled down: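 Human myoblast knock-in line, 4.0 ng/ml IFN-beta stimulation, 24 h compound treatment. Endpoints: HiBiT lytic luminescence (HLA-B level) and CellTiter Glo (ATP). Dosing 12 concentrations, 3-fold steps, 46 uM highest final.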

Several values for one entry are separate records, joined by “and”; a condition that tells them apart may be missing. Equal entries are not always repeated. A number with no mark means an inactive call. Results filed as inconclusive are left out. Activity calls are given as the source filed them. Unless noted, the rule behind the calls is not given here.

Chain of Nuclear receptor subfamily 1 group I member 2 (Rattus norvegicus) (Q9R1A7 whole entry, looked up): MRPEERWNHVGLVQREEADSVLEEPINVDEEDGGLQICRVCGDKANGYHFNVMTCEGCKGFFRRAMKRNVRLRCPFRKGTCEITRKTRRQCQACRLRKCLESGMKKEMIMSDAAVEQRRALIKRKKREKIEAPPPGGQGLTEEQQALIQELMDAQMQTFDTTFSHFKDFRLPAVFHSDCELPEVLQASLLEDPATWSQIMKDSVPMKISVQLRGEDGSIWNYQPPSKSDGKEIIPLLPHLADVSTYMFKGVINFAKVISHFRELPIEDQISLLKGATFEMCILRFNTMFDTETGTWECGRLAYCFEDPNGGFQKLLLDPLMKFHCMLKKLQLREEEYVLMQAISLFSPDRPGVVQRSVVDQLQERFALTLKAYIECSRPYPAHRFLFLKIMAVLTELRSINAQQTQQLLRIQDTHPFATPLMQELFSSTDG

For `Cc1noc(NS(=O)(=O)c2ccc(N)cc2)c1C`, in experiment [1], the compound was classed as inactive.

For the compound `Cc1nnc(NS(=O)(=O)c2ccc(N)cc2)s1`, the max response in experiment [2] is -0.291%. For the same compound, in experiment [1], the result was inactive.

For `CCc1cc(C(N)=S)ccn1`, in experiment [2], the max response is 7.13% and -2.63%.

Take `N=C(N)c1ccc(OCCCCCOc2ccc(C(=N)N)cc2)cc1`: in experiment [1], the call was inactive.

On to `Oc1c(Cl)cc(Cl)c2cccnc12`, for which the activity change, negative = inhibition in experiment [3] (HiBiT) is -16.5%; in experiment [3] (Viability), -8.17%.

Regarding `CCCCc1oc2ccc(NS(C)(=O)=O)cc2c1C(=O)c1ccc(OCCCN(CCCC)CCCC)cc1`, the activity change, negative = inhibition in experiment [3] (HiBiT) was -10.2%.

With `COC(=O)Nc1nc2ccc(C(=O)c3ccccc3)cc2[nH]1`, the activity change, negative = inhibition in experiment [3] (Viability) was -33.9%.

As for `COc1cc2nc(N3CCCN(C)CC3)nc(NC3CCN(Cc4ccccc4)CC3)c2cc1OC`, in experiment [3] (Viability), the Potency is 22.2 µM (active).

Take `O=C(N[C@H](CO)[C@H](O)c1ccc([N+](=O)[O-])cc1)C(Cl)Cl`: the max response in experiment [2] was -5.66% and -3.04%.

As to `NC(N)=NC(N)=NCCc1ccccc1`, the compound was called inactive in experiment [1].

As to `C[C@@H](NCCCc1cccc(C(F)(F)F)c1)c1cccc2ccccc12`, the activity change, negative = inhibition in experiment [3] (HiBiT) is 14%; in experiment [3] (Viability), -23.6%.

Take `CC(=O)CC(c1ccccc1)c1c(O)c2ccccc2oc1=O` (centres undefined): the max response in experiment [2] is 2.18%. Besides, the call in experiment [1] was inactive.

On to `CN(C)c1ccc(C(=C2C=CC(=[N+](C)C)C=C2)c2ccc(N(C)C)cc2)cc1`, for which the Potency in experiment [3] (HiBiT) and in experiment [3] (Viability) was 9.91 µM (active) in each case. For the same compound, the compound was classed as inactive in experiment [1].

`S=P(N1CC1)(N1CC1)N1CC1`: in experiment [2], the max response is 2.63%.

Regarding `N[C@@H](Cc1ccc(O)c(O)c1)C(=O)O`, in experiment [2], the max response was -10%. In addition, the compound was called inactive in experiment [1].

Take `O=C(O)c1cc(=O)[nH]c(=O)[nH]1`: the max response in experiment [2] was -3.54%. Also, the result in experiment [1] was inactive.

With `Cc1ncc([N+](=O)[O-])n1CCO`, the max response in experiment [2] was 6.53%. Moreover, in experiment [1], the compound was called inactive.

With `CC(=O)Oc1ccccc1C(=O)Nc1ncc([N+](=O)[O-])s1`, the Potency in experiment [3] (HiBiT) is 14 µM (active). Moreover, in experiment [3] (Viability), the activity change, negative = inhibition is -5.7%.

Consider `COc1cc2ncnc(Nc3cccc(Cl)c3)c2cc1OC`, for which the activity change, negative = inhibition in experiment [3] (Viability) was -9.03%.

Take `Nc1nc(N)c2nc(CNc3ccc(C(=O)NC(CCC(=O)O)C(=O)O)cc3)cnc2n1` (centres undefined): the max response in experiment [2] is -7.99%. Further, in experiment [1], the outcome was inactive.

Take `Cc1cc(NS(=O)(=O)c2ccc(N)cc2)no1`: the max response in experiment [2] is 3.86%. The outcome in experiment [1] was inactive.

For the compound `OC(Cn1cncn1)(Cn1cncn1)c1ccc(F)cc1F`, the max response in experiment [2] was 4.95%.

Take `O[C@@H](CNC[C@H](O)[C@H]1CCc2cc(F)ccc2O1)[C@@H]1CCc2cc(F)ccc2O1`: the figures for the activity change, negative = inhibition in experiment [3] (HiBiT) and in experiment [3] (Viability) were 26% and -9.67%, respectively.

Consider `NNC(=O)c1ccncc1`, for which the max response in experiment [2] is 6.47%. For the same compound, the outcome in experiment [1] was inactive.

As for `Cc1ccnc2c1NC(=O)c1cccnc1N2C1CC1`, the max response in experiment [2] is -6.61%. Also, the result in experiment [1] was inactive.

Take `COc1cc(NCc2ccc3nc(N)nc(N)c3c2C)cc(OC)c1OC`: the activity change, negative = inhibition in experiment [3] (HiBiT) was -7.08%; in experiment [3] (Viability) it was -0.467%.

Take `CNC(=O)c1cc(Oc2ccc(NC(=O)Nc3ccc(Cl)c(C(F)(F)F)c3)cc2)ccn1`: the activity change, negative = inhibition in experiment [3] (Viability) was -24%.

Turning to `COc1ccc2cc3[n+](cc2c1OC)CCc1cc2c(cc1-3)OCO2`, the max response in experiment [2] is 6.2%. The compound was classed as inactive in experiment [1].

Regarding `CCC(=O)O[C@]1(C(=O)SCF)[C@H](C)C[C@H]2[C@@H]3C[C@H](F)C4=CC(=O)C=C[C@]4(C)[C@@]3(F)[C@@H](O)C[C@@]21C`, the results for the activity change, negative = inhibition in experiment [3] (HiBiT) and in experiment [3] (Viability) were -26.7% and 10%, respectively.

On to `CC(C)C[C@H](NC(=O)[C@H](CCc1ccccc1)NC(=O)CN1CCOCC1)C(=O)N[C@@H](Cc1ccccc1)C(=O)N[C@@H](CC(C)C)C(=O)[C@@]1(C)CO1`, for which the Potency in experiment [3] (HiBiT) was 0.0883 µM (active).

On to `CC1=NN(c2ccccc2)C(=O)C1`, for which the max response in experiment [2] was 3.89% and 0.779%.
